Assay outcomes from PubChem BioAssay.
An excerpt weighted towards active compounds, which were near 0.93% of everything screened.
Six1-Eya2 inh – Six1/Eya2 interaction inhibition | activity change, % (test concentration not listed) | AlphaScreen GST-Six1/His-Eya2 binding, biochemical; stronger effect = lower value | AID 651725 | 360,000 compounds, 0.56% hits
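Six1/Eya2 binding was read as AlphaScreen signal after compounds were pinned into GST-Six1 plus His-tagged Eya2 (5X stock 250/500 nM) in pH 8.0 Tris/NaCl/TCEP buffer, beads added, then incubated 1 h, 37 C, dark.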
CtBP-E1A blk – blocks the CtBP interaction with E1A | AlphaScreen GST-E1A/His-CtBP binding, 1536-well; stronger effect = lower value | activity change, % (test concentration not listed) | 340,000 compounds, 0.49% hits | AID 651724
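In 5 uL wells, 23 nL compound meets equimolar GST-E1A and His-CtBP (5X stock 125 nM each) for 2 h, 37 °C. Beads (5X, 50 ug/mL) then 1 h, 37 °C, dark.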
MBNL1 CUG block – inhibitors of human MBNL1 binding to CUG repeat RNA. 280,000 compounds, 0.036% hits. TR-FRET MBNL1-His/biotin-(CUG)12 binding, 665/545 ratio. Potency, µM (highest dose often 57.5 µM), most hits filed as inhibitors; active = well fitted inhibition curve with a large enough effect in the signal ratio, with a control signal flat, not every such curve was filed as active; inconclusive = small, poorly fitted or top-dose-only effect, or effect the other way, or a change in a side signal; inactive = no such curve, though single readings can be large or run the other way; the % refers to the signal ratio
Target sequence (Q9NR56 whole entry, looked up): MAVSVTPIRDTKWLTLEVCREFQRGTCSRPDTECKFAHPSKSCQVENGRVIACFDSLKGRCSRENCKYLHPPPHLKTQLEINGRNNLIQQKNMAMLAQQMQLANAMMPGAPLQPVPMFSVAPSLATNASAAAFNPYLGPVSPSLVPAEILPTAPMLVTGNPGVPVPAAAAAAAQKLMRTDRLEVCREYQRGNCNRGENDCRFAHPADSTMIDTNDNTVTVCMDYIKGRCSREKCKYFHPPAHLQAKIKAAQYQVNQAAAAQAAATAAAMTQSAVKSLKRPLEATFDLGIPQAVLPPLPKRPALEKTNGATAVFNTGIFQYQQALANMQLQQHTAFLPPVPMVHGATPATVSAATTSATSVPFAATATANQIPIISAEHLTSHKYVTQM
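Inhibition of protein-RNA binding appears as loss of TR-FRET between terbium anti-His antibody on MBNL1-His and streptavidin-XL665 on biotin-(CUG)12. Activity is normalized to buffer-only and uninhibited-complex controls.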
PKM2 activator – activators of human pyruvate kinase M2; purified PKM2, Kinase-Glo ATP luminescence, activation; response scale: 0% is enzyme alone, no compound; Potency, µM (titrated, usually from 57.5 µM), hits mostly activators; 260,000 compounds, 0.34% hits; active = well fitted activation curve with a large enough effect; inconclusive = small, poorly fitted or top-dose-only effect; inactive = no such curve, though single readings can be large or run the other way; note: nearly all actives have a fitted effect of over 55% in size
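ATP formation by purified human PK-M2, quantified via coupled luciferase luminescence after 1 h at room temperature with 0.1 mM ADP and 0.5 mM PEP final.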
Hits are given with their value; - = inactive; ? = inconclusive; . = no result shown; [ ] = remark or other dose. Cut-off read from the data, not from the text of the source, unless noted: active = activity change below about -65%; inconclusive = mostly about -30% to -63%; inactive = weaker than that.

SMILES	Six1-Eya2 inh	CtBP-E1A blk	MBNL1 CUG block	PKM2 activator
CCCC[C@@H]1C[C@H]1C(NC(=O)c1ccccc1)c1ccc(C(F)(F)F)cc1 (some centres not stated)	.	.	.	-
COCCNc1nc(C)nc2c1nc(-c1ccccc1)n2CCCN1CCCCC1C (configuration not stated)	.	.	.	-
C[C@]12CC[C@H](O)CC1=CCC1C2CC[C@@]2(C)C1CC[C@@H]2NCc1ccccc1 (some centres not stated)	-	-	.	.
CCN(CC)CCNc1ccc(CO)c2sc3ccccc3c(=O)c12	-	?	?	-
O=C(NCc1ccc(F)cc1)N1CCN(S(=O)(=O)c2ccccc2F)CC1	-	-	-	11µM
CCOc1ccc(Cl)cc1-c1cc(C(=O)NCc2cc(C(F)(F)F)cc(C(F)(F)F)c2)[nH]n1	-	-	.	.
COc1ccccc1NS(=O)(=O)c1cc2c(cc1C)NC(=O)CO2	-	-	-	7.1µM
O=C(CSc1nc2ccccc2s1)N/N=C/c1cc([N+](=O)[O-])ccc1O	?	-68.3	-	-
COCCNC(=O)C1(C)CCCN(C(=O)c2ccco2)C1 (configuration not stated)	-	-	.	.
COc1ccccc1CNC(=O)C1(C)CCN1C(=O)C1(c2ccccc2)CC1 (configuration not stated)	-	-	.	.
Cc1nc(NCc2ccccc2)c2nc(-c3ccccc3)n(CCCN3CCCCC3C)c2n1 (configuration not stated)	.	.	.	-
CC1(OC(=O)c2cnc3ccccc3n2)C(=O)C=C2C=C3CCCN3C=C2C1=O (configuration not stated)	.	.	.	-[11.5 µM]
COc1cccc(/C=N/NC(=O)C(=O)Nc2ccccc2OC(F)(F)C(F)F)c1O	-85.8	-73.1	-	-
C=CCn1c(SCC(=O)N2CCOCC2)nc2scc(-c3ccco3)c2c1=O	-	-	-	14µM
O=C(Nc1cccc(Br)c1)Oc1cccc2cccnc12	-90	?	.	.
Cc1cc(NC(c2ccc(Cl)cc2)c2ccc3cccnc3c2O)no1 (configuration not stated)	-66	?	-	-
COc1cc(C(=O)N/N=C(\C)c2ccccn2)cc(OC)c1OC	-	-	-	-
COc1cc(NC(=O)c2sc3ncn(CC(=O)N4CCCCC4C)c(=O)c3c2C)cc(OC)c1OC (configuration not stated)	-	-	.	.
CCc1nc2ccc(C(=O)N(C)CCCN(C)C)cn2c1N(C)Cc1cc2ccccc2s1	-	-	.	.
O=C(NCc1ccccc1Cl)C1CCN(S(=O)(=O)c2cccs2)CC1	-	-	-	10µM
COc1ccc(C(=S)N2CCN(c3ccccc3Cl)CC2)cc1OC	-	.	-	-
OC[C@@H]1CN(Cc2cccc3ccccc23)C[C@H](n2cnc3c(NCc4ccco4)ncnc32)O1	-	-	.	.
Cc1nnc(NC(=O)C2CC(=O)N(Cc3ccccc3)C2)s1 (configuration not stated)	-	-	-	-
Nc1ccccc1C(=O)N=Nc1[nH]c(N)c2ccccc12	-76	-87	.	-
Cc1ccc(C(=O)N/N=C/c2c(O)ccc3ccccc23)cn1	-73.9	.	-	.
SMILES	Six1-Eya2 inh	CtBP-E1A blk	MBNL1 CUG block	PKM2 activator
O=c1oc2ccc(Br)cc2cc1S(=O)(=O)c1ccc(F)cc1	-	-	-	2.82µM
CC(=O)c1ccc(N=Nc2ccc(N(C)C)cc2)cc1	?	-	-	-
O=C(CSc1n[nH]c(=O)[nH]c1=O)N/N=C/c1ccccc1O	-80	-77	.	-
O=[N+]([O-])c1cc([N+](=O)[O-])c2cccnc2c1Oc1ccccc1O	-65	?	?	-
O=C(N/C(=C/c1ccc(Br)cc1)C(=O)N1CCCC1=O)c1ccco1	-	-93.3	-	-
CC(C)C(=O)Nc1ccc(C(=O)N/N=C/c2cc(Br)cc(Br)c2O)cc1	-	-	-	-
O=C(NCc1ccccc1)c1sc(=S)n2c1[nH]c(=O)c1ccccc12	-	-	-	-
Cn1nc(-c2ccccc2)c2cc(C(=O)O)sc21	?	?	-	-
CCOC(=O)C1CCCN(C(=O)c2sc(-c3ccccc3)nc2C)CC1 (configuration not stated)	-	-	.	.
COc1ccccc1C(=O)NC(=S)/C=C1/N(C)c2ccccc2C1(C)C	-73	-74	.	-
Cc1ccnc(NC(c2cccnc2)c2ccc3cccnc3c2O)c1 (configuration not stated)	-86	-99	-	-
Cc1c(C(=O)NCc2cccc(C(F)(F)F)c2)sc(=O)n1Cc1ccccc1F	-	-	.	.
CCCCn1c(=O)[nH]c(=O)c2c1nc(-c1ccc(-c3ccccc3Br)o1)n2CC	-	-	-	15.8µM
N#Cc1ccc(C(=O)N2CCCCC2c2cc(C(=O)Nc3ccc4c(c3)OCO4)no2)cc1 (configuration not stated)	-	-	.	.
Cc1ncc(CO)c2cc(S(=O)(=O)c3ccc(F)cc3)c(=O)oc12	-	-	?	-
O=C(Oc1cccc2cccnc12)c1ccc(N2C(=O)C3C4CCC(C4)C3C2=O)cc1 (configuration not stated)	-89	?	-	-
COCCCNC(=S)N/N=C/c1ccc(O)cc1O	-90.3	-93.3	-	-
COc1ccc(Cl)cc1NC(=O)c1cccc(S(=O)(=O)Nc2c(C)n(C)n(-c3ccccc3)c2=O)c1	-	-	.	.
Cn1nnc(NC(=S)NC(=O)c2ccc(-c3ccc(Br)cc3)o2)n1	-72	-69	-	-
COC(=O)c1ccc(C23CC2(C(NP(=O)(c2ccccc2)c2ccccc2)c2ccccc2)C3)cc1 (configuration not stated)	.	.	.	-
Cc1nc(N2CCOCC2)c2nc(-c3ccccc3)n(CCN3CCCC3)c2n1	.	.	.	-
Oc1c(C(Nc2ccccn2)c2ccccn2)ccc2cccnc12 (configuration not stated)	-95	-95	-	-
Cc1cc(=O)[nH]c(N/N=C/c2ccc(-c3ccc(F)cc3)o2)n1	-85	-82	-	.
Oc1ccc(/C=N/n2c(-c3ccco3)csc2=Nc2cccnc2)c(O)c1	-93	-93	-	-
CC1CCc2nc3ccc(S(=O)(=O)N4CCC(C(=O)NCc5ccccc5Cl)CC4)cc3c(C(=O)O)c2C1 (configuration not stated)	-73	-66	-	.
SMILES	Six1-Eya2 inh	CtBP-E1A blk	MBNL1 CUG block	PKM2 activator
Cc1ccc(S(=O)(=O)Nc2ccnc3ccccc23)cc1	-	-	-	-
CCCCc1nc2c(c3c1C[C@H](C)OC3)CN(S(=O)(=O)c1ccc(C#N)cc1)CC2	.	.	.	-[11.5 µM]
O=C(O)c1c2c(nc3ccc(S(=O)(=O)N4CCC(C(=O)NCc5ccccc5)CC4)cc13)CCCC2	-73	-	.	.
O=C(O)c1ccccc1NC(c1ccccc1)c1ccc2cccnc2c1O (configuration not stated)	-84	-	.	.
Cc1cc(=O)[nH]c(NN=Cc2c(Cl)cccc2Cl)n1	-	-	.	.
CCOC(=O)C1(C)CCCN(C(=O)c2ccc(OC)cc2)C1 (configuration not stated)	-	-	.	.
CC(C)c1cccc(-c2csc(C(C)(O)c3ccncc3)n2)c1 (configuration not stated)	-	-	.	.
Cc1cc(N(C)C)ccc1N=Nc1ccc(N)cc1	-76.7	-73.8	.	.
CN1/C(=C/C(=S)NC(=O)C2(C)CC2(Cl)Cl)C(C)(C)c2ccccc21 (configuration not stated)	-66	-72	-	-
NC1=NC(=Nc2cccc(S(N)(=O)=O)c2)c2ccccc21	-	.	.	-
